Counter-ions that a name gives are not always drawn.
Tested on: HeLa
Assay: percent cells in G2/M phase; higher = more G2/M arrest
Details: 10 µM; 20 h
Method: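 HTS of 79,827 drug-like compounds at 10 uM. HeLa cells in 384-well plates were treated for 20 h, fixed, stained with Vybrant DyeCycle Green and scanned on an Acumen eX3 cytometer to give per-well cell cycle profiles (% cells in each phase). The plate Z' was 0.51. Only hits are listed: G1 hits >4 SD and S hits >5 SD from the mean.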

SMILES	percent cells in G2/M phase
COc1ccc(CSc2nncn2N)cc1 (hit class: S-phase inhibitor)	15.1%
Cc1cc(N2CCCCC2)c(F)cc1[N+](=O)[O-] (hit class: S-phase inhibitor)	22.3%
CCN(CC)Cc1c(O)ccc2c(=O)c(-c3ccccc3)coc12 (hit class: S-phase inhibitor)	17%
O=C(COc1ccc(Cl)cc1)NC(Cc1c[nH]c2ccccc12)C(=O)O (configuration not stated) (hit class: G1-phase inhibitor)	20.6%
COc1[nH]c2ccccc2c1C=NO (hit class: S-phase inhibitor)	12.8%
O=C1c2c(O)ccc(O)c2C(=O)c2c(NCCNCCO)ccc(NCCNCCO)c21 [Mitoxantrone dihydrochloride] (hit class: G1-phase inhibitor)	0.73%
CC(=O)C1=C(O)C(=O)N(CC(=O)O)C1c1ccccc1F (configuration not stated) (hit class: S-phase inhibitor)	12.9%
Nc1ccn([C@H]2CC[C@@H](CO)O2)c(=O)n1 [Zalcitabine] (hit class: S-phase inhibitor)	29.8%
CC[C@@H](C(=O)[C@@H](C)[C@@H](O)[C@H](C)CCc1ccc(C)c(O)c1C(=O)O)[C@H]1O[C@](CC)([C@H]2CC[C@](O)(CC)[C@H](C)O2)C[C@@H]1C [Lasalocid sodium salt] (hit class: G1-phase inhibitor)	16.8%
Cn1c(SCc2ccccc2)nc2ccccc2c1=O (hit class: S-phase inhibitor)	15.4%
c1ccc2c(c1)Nc1nc3ccccc3nc1O2 (hit class: G1-phase inhibitor)	21.4%
COc1c(C)c2c(c(O)c1C/C=C(\C)CCC(=O)O)C(=O)OC2 [Mycophenolic acid] (hit class: S-phase inhibitor)	28.6%
C[C@@H]1C[C@H]2[C@@H]3C[C@H](F)C4=CC(=O)C=C[C@]4(C)[C@@]3(Cl)[C@@H](O)C[C@]2(C)[C@H]1C(=O)COC(=O)C(C)(C)C [Clocortolone pivalate] (hit class: S-phase inhibitor)	30.1%
Cc1ccc(-c2cc(-c3ccccc3Cl)[nH]n2)c(O)c1 (hit class: G1-phase inhibitor)	17.1%
COc1ccc(C(=O)c2coc3ccc(OC)cc3c2=O)cc1 (hit class: G1-phase inhibitor)	19%
Cc1cc([N+](=O)[O-])ccc1NCc1ccc(F)c(F)c1 (hit class: G1-phase inhibitor)	18.3%
C[C@@H]1CCC[C@H](C)N1NC(=O)c1ccc(Cl)c(S(N)(=O)=O)c1 [Clopamide] (hit class: G1-phase inhibitor)	15.9%

From the supplement of paper PMC4237247
